Screens as filed in PubChem BioAssay.
MARV entry inh: qHTS for inhibitors of binding or entry into cells for Marburg Virus | AID 540276, 2011 | hit rate 1.8% among 300,000 | Marburg virus pseudotyped entry inhibition, cell reporter | Potency, µM (top dose mostly 37.8 µM), for inactives: at the highest dose activity change, negative = inhibition, usual class: inhibitors; calls by dose curve; tested in HEK293 cells; also: potency is read from the fitted curve at half-maximal effect; % is scaled to controls: 0 for no effect and ±100 for the full control effect
VACV Venus inh: qHTS for Stage-Specific Inhibitors of Vaccinia Orthopoxvirus: Venus Reporter Primary qHTS | Vaccinia virus Venus reporter expression, fluorescence | Potency, µM (top dose mostly 36.5 µM), inactives show at the top dose activity change, negative = inhibition, hits mostly inhibitors | hit rate 0.46% among 330,000; calls by dose curve; tested in A549 cells; also: potency is read from the fitted curve at half-maximal effect; % is scaled to controls: 0 for no effect and ±100 for the full control effect; nearly all actives have a fitted effect of over 30% in size
CHX counter: Cycloheximide Counterscreen for Small Molecule Inhibitors of Shiga Toxin. cell reporter, cycloheximide protein synthesis inhibition counterscreen. max response, %. hit rate 12% among 300,000. AID 2314, 2010; in the data active = max response mostly above about 13%, no sharp cut-off; inactive = mostly below about 14%; also: read at 38.3 µM for the half of the compounds with a filed dose; 0% is about no effect
Lassa entry inh: qHTS for Inhibitors of binding or entry into cells for Lassa Virus | hit rate 1.2% among 300,000 | Potency, µM (top dose mostly 37.9 µM), for the others: at the top dose activity change, negative = inhibition, actives largely listed as inhibitors | Lassa virus pseudotype entry inhibition, cell reporter; calls by dose curve; tested in HEK293 cells; also: potency is read from the fitted curve at half-maximal effect; % is scaled to controls: 0 for no effect and ±100 for the full control effect; nearly all actives have a fitted effect of over 50% in size
Shiga inhibitor: A qHTS for Small Molecule Inhibitors of Shiga Toxin. Vero cells, Shiga toxin protein synthesis inhibition reporter. inhibition, % at 38.7 µM. hit rate 9.2% among 290,000. AID 2315, 2010; in the data active = inhibition mostly above about 28%, no sharp cut-off; inactive = mostly below about 43%; also: 0% is about no effect
VACV mCherry inh: qHTS for Stage-Specific Inhibitors of Vaccinia Orthopoxvirus: mCherry Reporter Primary qHTS; Potency, µM (highest dose often 36.5 µM), for inactives: at the top dose activity change, negative = inhibition, usual class: inhibitors; Vaccinia virus mCherry reporter infection, fluorescence; hit rate 0.63% among 310,000; AID 720579, 2013; calls by dose curve; tested in A549 cells; also: potency is read from the fitted curve at half-maximal effect; % is scaled to controls: 0 for no effect and ±100 for the full control effect; nearly all actives have a fitted effect of over 35% in size
* marks the source's active call; other numbers are inactive results; i = inactive; ? = inconclusive; . = no result shown; [ ] = dose if it differs, or a comment. Shown is part of a subset that was picked to be rich in hits.

SMILES	MARV entry inh	VACV Venus inh	CHX counter	Lassa entry inh	Shiga inhibitor	VACV mCherry inh
O=C(O)C(=O)/C(=C\c1ccc(Cl)cc1)c1ccc2ccccc2n1	?	-17%	30*	?	166*	-13%
O=C(N/N=C/c1ccccc1O)C(=O)Nc1ccccn1	-27%	.	24*	-21%	77*	.
COC(=O)c1cc(C(=O)OC)cc(N2C(=O)CC(NNC(=O)c3ccc(C)cc3)C2=O)c1 (stereo not given)	?	-8%	11	0.79µM*	18	i
O=C(c1ccc(Cl)cc1)N1CCC(c2nc(-c3cccs3)no2)CC1	-30%	-17%	-2	-36%[14.3 µM]	2	-16%
O=C1CC(C(=O)N2CCOc3ccc(CN4CCC(Oc5cccnc5)CC4)cc3C2)c2ccccc21 (stereo not given)	.	2%	.	.	.	-10%
O=S(Cc1cc(Oc2ccccc2)nc(-c2ccccc2)n1)c1ccccc1 (stereo not given)	?	-12%	-3	?	17	-10%
CCN(c1ccccc1)S(=O)(=O)c1ccc(NC(=O)c2cc(=O)c3c(C)cc(C)cc3o2)cc1	15%[46.1 µM]	-13%	.	10%[46.1 µM]	.	16%
COc1ccc(NC(=O)C(=S)NC2CCCCC2)cc1	?	-8%	47*	?	118*	i
S=C(Nc1ccc(Cl)cc1)Nc1cccc2cnccc12	?	0%	18	?	19	-10%
COc1ccc(Br)cc1CN1CCN(C(=O)c2cccc(F)c2)CC1	3%[46.1 µM]	-10%	-2	-11%[46.1 µM]	-5	i
CCN(CC)C(=O)COc1ccc(Br)cc1Cl	4%	-19%	-3	-4%	-3	-17%
CCCSc1nc2c(cnn2-c2ccccc2)c(=O)[nH]1	.	-12%	5	.	-13	i
CNc1ccc(-c2nc(-c3ccccn3)no2)cc1[N+](=O)[O-]	-19%[46.1 µM]	3%	.	-2%[46.1 µM]	.	-15%
O=C(CSc1ccc(Cl)cc1)NCc1ccco1	.	.	32*	.	34	.
CCOc1ccc(C(=O)Nc2cccc(C(=O)O)c2)cc1Cl	?	-3%	38*	?	59*	i
Cc1c(Cl)c(C(F)(F)F)nn1CC(=O)NCc1ccco1	?	-8%	35	19%[46.1 µM]	21	i
CCN1C(=O)c2ccc(C(=O)Nc3ccc4c(c3)OCO4)cc2C1=O	.	.	23*	.	62*	.
N/C(=N\OC(=O)Cc1cccs1)c1ccc(Cl)cc1	.	.	31*	.	41*	.
CNNC(=S)NCCC1=CCCCC1	.	.	16*	.	18	.
Cc1ccc(CNC(=O)c2cccc(-n3cnc4cccnc43)c2)cc1	.	-5%	.	29%[46.1 µM]	.	i
CCOc1ccc(OCc2ccc(C(=O)OCc3ccccn3)o2)cc1	?	-6%	63*	?	143*	-18%
Cc1cccc(C(=O)NN2S(=O)(=O)c3ccccc3S2(=O)=O)c1	-3%[46.1 µM]	-11%	-2	-1%[46.1 µM]	-13	i
Cc1ccc2c(c1)cc(C(=O)NCc1ccccc1)n2C	0.63µM*	-3%	10	?	-2	?
Cc1nn(-c2ccccn2)c2c1-c1nc(N)sc1CC2	.	2%	.	.	.	20%
Cc1ccsc1C(=O)Nc1ccc(F)c([N+](=O)[O-])c1	7%	-8%	35*	?	53*	-13%
SMILES	MARV entry inh	VACV Venus inh	CHX counter	Lassa entry inh	Shiga inhibitor	VACV mCherry inh
CC(C)Oc1ccc(Br)cc1C(=O)N/N=C/c1c[nH]c2ccccc12	?	-29%	4	-13%[46.1 µM]	-6	?
O=C(CN1CCCC1)Nc1nc(-c2ccc3c(c2)CCN3C(=O)c2ccccc2F)cs1	?	-10%	20*	?	31	?
Cc1ccc(NC(=O)NCCN2CCCCC2)cc1Cl	?	-11%	13*	21%[46.1 µM]	1	-11%
COc1ccc(NC(=O)C2CCN(C(=O)[C@@H]3Cc4ccccc4CN3)CC2)cc1	.	.	33*	.	13	.
C1=Nc2ccccc2CN1c1ccccc1	5%	-17%	65*	-2%	93*	i
CCOc1cccc(/C=N/NC(=O)c2ccc3c(c2)OCCO3)c1O	?	?	29*	?	82*	?
O=C(c1cc(-c2ccc(O)cc2)on1)N1CCc2ccccc2C1	.	0%	5	.	46	-8%
CCOC(=O)N1CCN(C(=O)C2CCCN(c3nc4ccc(OCC)cc4s3)C2)CC1 (stereo not given)	.	2%	13	.	30*	14%
COc1ccc(-c2nn(C)c3sc(C(=O)Nc4cccc(F)c4)cc23)cc1OC	.	-9%	.	?	.	-17%
COc1cccc(/C=N/Nc2cc(Cl)nc(C)n2)c1O	26%	.	32*	2%	54*	.
O=C(NCCSc1ccccn1)c1ccc(Cl)cc1Cl	?	-12%	-2	-13%	-4	i
Brc1ccc(-c2noc(COc3ccc4c(c3)CCC4)n2)o1	.	-15%	7	.	18	-8%
Cc1ccc(NC(=O)COC(=O)c2ccc3c(c2)NC(=O)C2CCCN32)cc1C (stereo not given)	.	.	1	.	15	.
COc1ccc(C(=O)N/N=C/c2ccc(OC)c(COc3ccccc3)c2)cc1	?	-22%	11	-23%[46.1 µM]	10	-12%
O=C(O)/C=C/C(=O)Nc1nccs1	1%[46.1 µM]	7%	5	21%[46.1 µM]	2	-7%
O=C(Nc1ccccn1)c1ccc([N+](=O)[O-])cc1Cl	10%	-4%	16*	2%	35	i
CCNC(=S)Nc1ccc(OCc2nc3ccccc3s2)cc1	?	-15%	33*	?	.	-8%
CCC(Oc1ccccc1)C(=O)Nc1cc(C)on1 (stereo not given)	.	-2%	15*	.	38*	i
CC(C)C1(C)NC(c2ccc3c(c2)OCO3)=CC(c2ccccc2O)N1 (stereo not given)	.	-7%	.	.	.	25%
Nc1nc2ccccc2cc1-c1cccs1	.	.	61*	.	94*	.
c1ccc(-n2nnnc2SCc2cn3ccccc3n2)cc1	9%	.	5	8%	8	.
COc1cc2[nH]c3c(N4CCN(c5ccccn5)CC4)ncnc3c2cc1OC	10µM*	?	-4	?	-8	?
O=C(NC(=S)NCC1CCCO1)c1ccc(Cl)cc1 (stereo not given)	?	-10%	29*	-2%	41*	i
